PubChem BioAssay AID1159580 (chemical genetic matrix, 2015)
Where “and” joins values, the source holds several entries; their conditions need not be identical. Equal entries are not always repeated. Screen size: about 5,500 compounds; about 2,000 (36%) were called active. About 18% were inconclusive and are not listed. Rule as the data show it: active = normalized growth mostly below about 0.91 (no sharp cut-off); inconclusive = no clear call, values can overlap the other calls; inactive = mostly above about 0.92. This is one part of the list.

Experiment: chemical genetic growth profiling, strain panel (AID 1159580);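 also: tested at 20 µM; growth read once vehicle control cultures reached saturation at 30 °C; 1 = growth at the plate median or of vehicle wells; lower values mean less growth of the strain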
Conditions: S. cerevisiae deletion strains, growth OD

Measured: normalized growth

CO[C@@]1(NC(=O)C(C(=O)O)c2ccc(O)cc2)C(=O)N2C(C(=O)O)=C(CSc3nnnn3C)CO[C@@H]21 (stereo partly specified)
inactive: locus YAL013W, strain DEP1, hits give low values 1.01 | locus YAL021C, strain ccr4, hits give low values 0.993 | locus YAL026C, strain drs2, hits give low values 1 | locus YAL030W, strain snc1, hits give low values 0.982 | locus YBL061C, strain skt5, hits give low values 0.979 | locus YBR021W, strain FUR4, hits give low values 0.998 | locus YBR023C, strain chs3, hits give low values 0.994 | locus YBR171W, strain sec66, hits give low values 0.984 | locus YBR229C, strain ROT2, hits give low values 1 | locus YBR231C, strain swc5, hits give low values 0.956 | locus YBR279W, strain paf1, hits give low values 0.995 | locus YCL011C, strain gbp2, hits give low values 0.955 | locus YCL016C, strain dcc1, hits give low values 0.955 | locus YCL029C, strain bik1, hits give low values 1.03 | locus YCL061C, strain MRC1, hits give low values 1 | locus YCL069W, strain vba3, hits give low values 0.991 | locus YCR088W, strain abp1, hits give low values 0.984 | locus YDL005C, strain med2, hits give low values 0.991 | locus YDL035C, strain GPR1, hits give low values 0.999 | locus YDL040C, strain nat1, hits give low values 0.989 | locus YDL074C, strain BRE1, hits give low values 1.03 | locus YDL101C, strain DUN1, hits give low values 1.01 | locus YDL134C, strain PPH21, hits give low values 1 | locus YDL185W, strain tfp1, hits give low values 1.03 | locus YDL192W, strain arf1, hits give low values 1.02 | locus YDR001C, strain nth1, hits give low values 0.977 | locus YDR069C, strain doa4, hits give low values 1.01 | locus YDR101C, strain arx1, hits give low values 1.01 | locus YDR137W, strain rgp1, hits give low values 0.98 | locus YDR150W, strain NUM1, hits give low values 1.02 | locus YDR159W, strain sac3, hits give low values 1.01 | locus YDR162C, strain NBP2, hits give low values 1 | locus YDR195W, strain ref2 1 | locus YDR297W, strain sur2, hits give low values 0.971 | locus YDR318W, strain mcm21, hits give low values 1.02 | locus YDR334W, strain swr1, hits give low values 0.942 | locus YDR335W, strain msn5, hits give low values 0.981 | locus YDR388W, hits give low values 1.02 | locus YDR392W, strain spt3, hits give low values 0.909 | locus YDR502C, strain sam2, hits give low values 1.01 | locus YEL003W, strain gim4, hits give low values 0.99 | locus YEL037C, strain rad23, hits give low values 0.988 | locus YEL061C, strain CIN8 (second series), hits give low values 0.982 | locus YEL061C, strain CIN8, hits give low values 1.01 | locus YER015W, strain faa2, hits give low values 0.982 | locus YER016W, strain bim1, hits give low values 1 | locus YER110C, hits give low values 1.02 | locus YER111C, strain swi4, hits give low values 0.983 | locus YER155C, strain BEM2 (second series), hits give low values 0.993 | locus YER155C, strain BEM2, hits give low values 1.01 | locus YER167W, strain BCK2, hits give low values 1 | locus YFR010W, strain ubp6, hits give low values 0.996 | locus YGL078C, strain dbp3, hits give low values 0.998 | locus YGL086W, strain mad1, hits give low values 1.01 | locus YGL167C, strain pmr1, hits give low values 0.987 | locus YGL173C, strain kem1, hits give low values 0.992 | locus YGL227W, strain vid30, hits give low values 0.99 | locus YGL240W, strain doc1, hits give low values 0.987 | locus YGL248W, strain PDE1, hits give low values 1.01 | locus YGL253W, strain hxk2, hits give low values 0.996 | locus YGR078C, strain PAC10, hits give low values 1.02 | locus YGR135W, strain pre9, hits give low values 1 | locus YGR229C, strain SMI1, hits give low values 1 | locus YGR252W, strain gcn5, hits give low values 0.93 | locus YHR013C, strain ard1, hits give low values 0.962 | locus YHR027C, strain rpn1, hits give low values 0.964 | locus YHR030C, strain SLT2, hits give low values 1.01 and 0.97 | locus YHR079C, strain IRE1 (second series), hits give low values 1.02 | locus YHR079C, strain IRE1, hits give low values 0.99 | locus YHR094C, strain hxt1, hits give low values 1.02 | locus YHR129C, strain ARP1, hits give low values 1 | locus YHR142W, strain chs7, hits give low values 0.974 | locus YHR200W, strain rpn10, hits give low values 1.02 | locus YIL066C, strain RNR3, hits give low values 1.02 | locus YIL073C, strain SPO22, hits give low values 1.04 | locus YIL125W, strain kgd1, hits give low values 1.01 | locus YIR030C, strain dcg1, hits give low values 1.02 | locus YJL092W, strain hpr5, hits give low values 0.983 | locus YJL095W, strain BCK1 (second series), hits give low values 0.982 | locus YJL095W, strain BCK1, hits give low values 1.01 | locus YJL115W, strain asf1, hits give low values 0.96 | locus YJL129C, strain trk1, hits give low values 0.999 | locus YJL134W, strain LCB3, hits give low values 1 | locus YJL154C, strain vps35, hits give low values 0.975 | locus YJL164C, strain tpk1, hits give low values 0.989 | locus YJL166W, strain qcr8, hits give low values 0.951 | locus YJL168C, strain set2, hits give low values 1.02 | locus YJL187C, strain SWE1 (second series), hits give low values 1.02 | locus YJL187C, strain SWE1, hits give low values 0.986 | locus YJR043C, strain POL32, hits give low values 1.01 | locus YJR066W, strain TOR1, hits give low values 0.918
